Measured values published in PubChem BioAssay (NCATS).
Active and inactive are the calls of the source. The rule behind the calls is not given here.

Conditions: Ebola virus entry assay, reporter ratio channel; Channel type: primary

Row | Compound | AC50 | outcome
1 | C1CCC(C(CC2CCCCN2)C2CCCCC2)CC1 (centres undefined) | 0.891 µM (active) | –
2 | CN(C)CCCOc1nn(Cc2ccccc2)c2ccccc12 | 3.55 µM (active) | –
3 | CCCCCCCCCCOCC(O)CN (centres undefined) | 1.78 µM (active) | –
4 | C[C@H]1O[C@@H](O[C@H]2CC[C@@]3(C)[C@H](CC[C@@H]4[C@@H]3C[C@@H](O)[C@]3(C)[C@@H](C5=CC(=O)OC5)CC[C@]43O)C2)C[C@H](O)[C@@H]1O[C@H]1C[C@H](O)[C@H](O[C@H]2C[C@H](O)[C@H](O[C@@H]3O[C@H](CO)[C@@H](O)[C@H](O)[C@H]3O)[C@@H](C)O2)[C@@H](C)O1 | 0.891 µM (active) | –
5 | CN1CCC(=C2c3ccccc3CC(=O)c3sccc32)CC1 | 28.2 µM (active) | –
6 | CC(=O)NC(Cc1ccccc1)C(=O)O (centres undefined) | – | inactive
7 | CCCCC[C@H](O)C=C[C@H]1[C@H](O)CC(=O)[C@H]1CC=CCCCC(=O)O | 7.08 µM (active) | –
8 | CCOC(=O)Cn1cccc1-c1nc(-c2ccc(OC)cc2)c(-c2ccc(OC)cc2)s1 | 0.708 µM (active) | –
9 | Cc1ccc(N(CC2=NCCN2)c2cccc(O)c2)cc1 | 31.6 µM (active) | –
10 | Nc1c2c(nc3c1CCC3)CCCC2 | 31.6 µM (active) | –
11 | COc1cccc2c1C(=O)c1c(O)c3c(c(O)c1C2=O)C[C@@](O)(C(C)=O)C[C@@H]3O[C@H]1C[C@H](N)[C@H](O)[C@H](C)O1 | 5.01 µM (active) | –
12 | O=C(O)c1cn(-c2ccc(F)cc2)c2cc(N3CCNCC3)c(F)cc2c1=O | – | inactive
13 | C[C@@H]1CN(CCCn2c3ccccc3c3ccccc32)C[C@H](C)N1 | 3.16 µM (active) | –
14 | OCc1cc(C(O)CNCCCCCCOCCCCc2ccccc2)ccc1O (centres undefined) | 7.08 µM (active) | –
15 | COc1ccc(CCN2CCC(Nc3nc4ccccc4n3Cc3ccc(F)cc3)CC2)cc1 | 2.82 µM (active) | –
16 | NC(=NCCCCCCN=C(N)/N=C(\N)Nc1ccc(Cl)cc1)/N=C(\N)Nc1ccc(Cl)cc1 | 39.8 µM (active) | –
17 | O=C(c1ccc(F)cc1)C1CCN(CCn2c(=O)[nH]c3ccccc3c2=O)CC1 | 17.8 µM (active) | –
18 | CCN(CC)CCOc1ccc(Cc2ccccc2)cc1 | 3.55 µM (active) | –
19 | CN(C)CC/C=C1\c2ccccc2Sc2ccc(Cl)cc21 | 3.16 µM (active) | –
20 | CCO[C@@H]1O[C@H](C(COCc2ccccc2)OCc2ccccc2)[C@H](OCc2ccccc2)[C@H]1O (some centres undefined) | 15.8 µM (active) | –

Row | Compound | AC50 | outcome
21 | CN(C)C(=S)SC(=S)N(C)C | 5.01 µM (active) | –
22 | CN1CCN(C2Cc3ccccc3Sc3ccc(Cl)cc32)CC1 (centres undefined) | 5.01 µM (active) | –
23 | CC(=O)c1ccc2c(c1)N(CCCN(C)C)c1ccccc1S2 | 12.6 µM (active) | –
24 | CCN1C(=O)c2ccccc2C1Nc1ccc(OCCN2CCCCC2)cc1 (centres undefined) | 15.8 µM (active) | –
25 | O=C(CCCN1CCN(c2ccc(F)cc2)CC1)NC1c2ccccc2CSc2ccccc21 (centres undefined) | 7.08 µM (active) | –
26 | CCN(CC)CCOc1ccc(C(O)(Cc2ccc(Cl)cc2)c2ccc(C)cc2)cc1 (centres undefined) | 1.78 µM (active) | –
27 | OCCN1CCN(CCCN2c3ccccc3C=Cc3ccccc32)CC1 | 14.1 µM (active) | –
28 | CC1=C(C(=O)OC(C)C)C(c2cccc([N+](=O)[O-])c2)C(C(=O)OC2CN(C(c3ccccc3)c3ccccc3)C2)=C(N)N1 (centres undefined) | 28.2 µM (active) | –
29 | O=C(NC1CCN(CCc2c[nH]c3ccccc23)CC1)c1ccccc1 | 35.5 µM (active) | –
30 | O=C(CCCN1CC=C(n2c(=O)[nH]c3ccccc32)CC1)c1ccc(F)cc1 | 17.8 µM (active) | –
31 | CC(CC1c2ccccc2CCc2ccccc21)CN(C)C (centres undefined) | 3.98 µM (active) | –
32 | CCCC(=O)O[C@]1(C(=O)CC)CC[C@H]2[C@@H]3CCC4=CC(=O)CC[C@]4(C)[C@H]3[C@@H](O)C[C@@]21C | – | inactive
33 | CCCCCCCCCCCCCCCC[N+](C)(C)Cc1ccccc1 | 22.4 µM (active) | –
34 | O=C1OC2(c3ccccc31)c1cc(I)c(O)c(I)c1Oc1c2cc(I)c(O)c1I | 39.8 µM (active) | –
35 | CN1C[C@H](C(=O)N[C@]2(C)O[C@@]3(O)[C@@H]4CCCN4C(=O)[C@H](Cc4ccccc4)N3C2=O)C[C@@H]2c3cccc4[nH]cc(c34)C[C@H]21 | 17.8 µM (active) | –
36 | CCN(CC)CCOc1ccccc1C(=O)CCc1ccccc1 | 14.1 µM (active) | –
37 | CCC(CN)=C(c1ccccc1)c1ccccc1 | 17.8 µM (active) | –
38 | CN(C)CCOC(c1ccccc1)c1ccc(Br)cc1 (centres undefined) | 11.2 µM (active) | –
39 | COc1cccc(N(C)C(=S)Oc2ccc3c(c2)CCCC3)n1 | 28.2 µM (active) | –
